According to the supplement of paper PMC6555819:

Tested on: PXR homodimer (NR concentration 270 nM)
Assay: PBM binding z-score (relative to random genomic background probes); higher = stronger binding; sequences stand for … in GC…GCGATTGACAGCGTAGAATGAAGG
Outline: (§1)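 Each nuclear receptor dimer, without ligand, was incubated for 1 h on custom Agilent 4×180K protein-binding microarrays. Binding was detected with antibodies against each partner (one per run), and scanned fluorescence was regression-normalized. The binding z-scores are referenced to random human genomic background probes.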

Row | Sequence | PBM binding z-score
1 | TCATATAGGTAAAGGTGAAAGTAGAACGATATGA | -0.104
2 | CCGAGTAGGTTATGCGGCATTCAGGCAACGGTGA | 0.0083
3 | TCAGCCAGGTGAAGGTAACTCAGGTACGCAGTCG | -0.594
4 | ACTAGCAGGCCAAGTTTGGGTTACTCAAACAAAG | -0.543
5 | CCTCGGAGGAAAACAGGAGGTCAGAGCTGCCAGA | 0.172
6 | ATATGTTGGTTAGCTGGGGTCATTCAGACTAGGC | 3.66
7 | GCTTACGGGCCAAAGGTTATAGCATGAATAGAAT | 0.0168
8 | GCTAGCAGGCCATTTGGGTCACTTAATGACGGGC | -0.077
9 | ATCGAAAGGTCGAAGGTGAGTAAACCCACCCGAA | 0.0457
10 | TTACCAATGTGAAGGTCGTTGATCCCTCTGTAGA | 0.539
11 | TCATATAGGTTATACAGGTGAAAGTCGGCATCTA | 1.03
12 | AATACAGGGTCACTAGGCCAGAGCAGGTACGAAT | -0.000752
13 | CCAGACAAGTGAAAGGTAACTCAGTCTGGTACGC | -0.0763
14 | CCTACTGGGCCACGAAGGGTCATTGATTCAGTGA | 0.0111
15 | CAGCTTAGGTCAGGGCCAGTATAGGAGGAACGTT | 0.0136
16 | TCGCCTAGGTCATGCGGGCCAGTATAGTGTCGGC | -0.348
17 | ATCGAAAGGTCGAGGTGAGTAAAGAGAAAGGGAA | 0.184
18 | ATACCAAGGTGATCGTGAGGGCGTTGATACTAAC | 0.775
19 | CCTAATGGGCCATCAGGTCATTGATATCAACGTT | 0.78
20 | TAGCCTAGGTCATTCGGCCAGTATAGTACGCATC | -0.455

Row | Sequence | PBM binding z-score
21 | TAAATGAGGTTATAAGATCAGGGAACGTTGCAAA | 0.251
22 | AGAATAAGGTTAAGATCAGGGAAACAGAATACAT | 0.822
23 | TAGCGTAGGTCATTCAGGGGCCAGTATAGAAAGC | 0.138
24 | TTTTGTAGATCAAGCAGGTTAAGAAAGCCTGAGT | 0.386
25 | ATCTCTAGGTAACCAAGTTCAGTGATTGCCGAAC | 2.46
26 | TCATATAGGTAGAAGGTGAAAGTCGGTGTGGTAA | 0.482
27 | ACAGACAGGTGATGAAGGTAATTCAGGCTATCAT | -0.169
28 | AGAACGAGGGAAATGAGTTGATAGCACGGGTGGC | 0.0651
29 | ACTTACGGGTCAACGAGGTTATAACACGCGTATA | 4.42
30 | ACAGACCGGTGATGAAGGTAACTCAGGCTATCAT | -0.142
31 | AGAATGAGGTTATACGTAGATCATGGAAGAAAGT | 0.482
32 | TGAATGAGGTTGTAAGATCAGGGAACGTTGCAAA | -0.318
33 | ACTAGCAGGCCAAGTTTGGGACACTCAAACAAAG | -0.694
34 | CGTCAAAGTTCAGGGTAACGTAACAGAAAGCAGC | 1.67
35 | ACAATTAGTTGAGACGAGGGCAACCGATAGGTTG | 0.711
36 | TCGAGTAGGTTAGTCGGGGCATTCAGCCAACATA | -0.488
37 | CAAACTCGGTCAAGGTCAAAGTCGGTTTGTGCCA | 2.66
38 | CCTACTGGGACATCAGGTCATTGATATCAACGTT | 1.56
39 | AGTCAAAGTTCAGGACGGGGTAACGTAAAGCACG | 1.28
40 | ATCTCTAGGTAAAGATAGTTTAGTGAATGCAAAT | 0.329

Tested on: RARa:RXR (NR concentration 270 nM, RXRa partner concentration 90 nM)
Assay: as above
Outline: as §1

Row | Sequence | PBM binding z-score
41 | TCATATAGGTAAAGGTGAAAGTAGAACGATATGA | 1.42
42 | CCGAGTAGGTTATGCGGCATTCAGGCAACGGTGA | 0.343
43 | TCAGCCAGGTGAAGGTAACTCAGGTACGCAGTCG | 0.481
44 | ACTAGCAGGCCAAGTTTGGGTTACTCAAACAAAG | 0.00564
45 | CCTCGGAGGAAAACAGGAGGTCAGAGCTGCCAGA | 1.95
46 | ATATGTTGGTTAGCTGGGGTCATTCAGACTAGGC | 5.26
47 | GCTTACGGGCCAAAGGTTATAGCATGAATAGAAT | 3.13
48 | GCTAGCAGGCCATTTGGGTCACTTAATGACGGGC | 0.758
49 | ATCGAAAGGTCGAAGGTGAGTAAACCCACCCGAA | 4.5
50 | TTACCAATGTGAAGGTCGTTGATCCCTCTGTAGA | 1.45
51 | TCATATAGGTTATACAGGTGAAAGTCGGCATCTA | 1.9
52 | AATACAGGGTCACTAGGCCAGAGCAGGTACGAAT | 4.15
53 | CCAGACAAGTGAAAGGTAACTCAGTCTGGTACGC | 0.166
54 | CCTACTGGGCCACGAAGGGTCATTGATTCAGTGA | 3.46
55 | CAGCTTAGGTCAGGGCCAGTATAGGAGGAACGTT | 1.68
56 | TCGCCTAGGTCATGCGGGCCAGTATAGTGTCGGC | 2.59
57 | ATCGAAAGGTCGAGGTGAGTAAAGAGAAAGGGAA | 2.88
58 | ATACCAAGGTGATCGTGAGGGCGTTGATACTAAC | 0.85
59 | CCTAATGGGCCATCAGGTCATTGATATCAACGTT | 2.18
60 | TAGCCTAGGTCATTCGGCCAGTATAGTACGCATC | 2

Row | Sequence | PBM binding z-score
61 | TAAATGAGGTTATAAGATCAGGGAACGTTGCAAA | 1.62
62 | AGAATAAGGTTAAGATCAGGGAAACAGAATACAT | 1.93
63 | TAGCGTAGGTCATTCAGGGGCCAGTATAGAAAGC | 4.5
64 | TTTTGTAGATCAAGCAGGTTAAGAAAGCCTGAGT | 0.469
65 | ATCTCTAGGTAACCAAGTTCAGTGATTGCCGAAC | 0.708
66 | TCATATAGGTAGAAGGTGAAAGTCGGTGTGGTAA | 1.17
67 | ACAGACAGGTGATGAAGGTAATTCAGGCTATCAT | 0.367
68 | AGAACGAGGGAAATGAGTTGATAGCACGGGTGGC | -0.474
69 | ACTTACGGGTCAACGAGGTTATAACACGCGTATA | 5.84
70 | ACAGACCGGTGATGAAGGTAACTCAGGCTATCAT | -0.0159
71 | AGAATGAGGTTATACGTAGATCATGGAAGAAAGT | 1.77
72 | TGAATGAGGTTGTAAGATCAGGGAACGTTGCAAA | 0.203
73 | ACTAGCAGGCCAAGTTTGGGACACTCAAACAAAG | -0.143
74 | CGTCAAAGTTCAGGGTAACGTAACAGAAAGCAGC | 2.17
75 | ACAATTAGTTGAGACGAGGGCAACCGATAGGTTG | 1.13
76 | TCGAGTAGGTTAGTCGGGGCATTCAGCCAACATA | 0.00411
77 | CAAACTCGGTCAAGGTCAAAGTCGGTTTGTGCCA | 4.81
78 | CCTACTGGGACATCAGGTCATTGATATCAACGTT | 2.04
79 | AGTCAAAGTTCAGGACGGGGTAACGTAAAGCACG | 3.45
80 | ATCTCTAGGTAAAGATAGTTTAGTGAATGCAAAT | -0.0138
